How the values were obtained:
Type in all cases: functional
[1] = target: Solute carrier family 2, facilitated glucose transporter member 1 (Homo sapiens) (UniProt P11166); assay: ST_JUDE_LEISH: Cytotoxicity at 2uM final concentration against transgenic Leishmania Mexicana promastigotes LmGLUT1 that are glucose transport deficient and complemented with the human glucose transporter GLUT1. Activity is measured by DNA content using SYBR green in vitro
[2] = target: Hexose transporter 1 (Plasmodium falciparum) (UniProt O97467); assay: ST_JUDE_LEISH: Cytotoxicity at 2uM final concentration against transgenic Leishmania Mexicana promastigotes LmPfHT that are glucose transport deficient and complemented with the Plasmodium falciparum hexose transporter. Activity is measured by DNA content using SYBR green in vitro
[3] = target: Glucose transporter (Leishmania mexicana) (UniProt O61059); assay: ST_JUDE_LEISH: Cytotoxicity at 2uM final concentration against transgenic Leishmania Mexicana promastigotes LmGT2 that are glucose transport deficient and complemented with the L. Mexicana glucose transporter 2. Activity is measured by DNA content using SYBR green in vitro

Solute carrier family 2, facilitated glucose transporter member 1 (Homo sapiens), sequence (P11166 whole entry): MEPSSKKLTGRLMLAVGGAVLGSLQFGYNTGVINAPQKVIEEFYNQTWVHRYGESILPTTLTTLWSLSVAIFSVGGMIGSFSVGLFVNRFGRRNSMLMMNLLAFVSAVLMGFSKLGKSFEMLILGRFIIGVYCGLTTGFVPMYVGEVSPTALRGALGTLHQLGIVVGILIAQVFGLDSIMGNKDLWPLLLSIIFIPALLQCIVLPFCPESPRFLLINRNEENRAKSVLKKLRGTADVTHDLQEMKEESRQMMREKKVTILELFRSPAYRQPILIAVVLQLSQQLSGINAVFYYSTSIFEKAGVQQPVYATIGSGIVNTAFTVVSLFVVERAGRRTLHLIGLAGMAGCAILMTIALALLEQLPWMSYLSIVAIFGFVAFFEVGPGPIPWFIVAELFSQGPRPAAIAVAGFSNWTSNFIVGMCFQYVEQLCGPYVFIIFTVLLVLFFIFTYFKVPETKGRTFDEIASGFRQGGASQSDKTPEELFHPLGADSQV

Row | Compound | inhibition [1] [%] | inhibition [2] [%] | inhibition [3] [%]
1 | COc1cc(C(=O)Nc2ccc3nc(N4CCN(C)CC4)cc(C)c3c2)cc(OC)c1OC | 1.09 | 0.31 | -0.52
2 | CN1CCC(C(=O)Nc2ccc(-c3ccc(-c4nc5ccccc5[nH]4)cc3)cc2)CC1 | 2.95 | 1.48 | 0.83
3 | O=C(NC1CCN(CCN2CCC(c3ccccc3C(F)(F)F)CC2)CC1)c1ccc(-c2ccc(Cl)cc2)cc1 | 9.46 | 0.61 | 1.57
4 | CCS(=O)(=O)Nc1ccc2c(c1)/C(=C(/Nc1ccc(CN3CCCCC3)cc1)c1ccccc1)C(=O)N2 | 83.1 | 89.4 | 82
5 | CCCCCCCc1c(C)[nH]c2ccc(F)cc2c1=O | -0.05 | 0.32 | -0.32
6 | O=S(=O)(NCCN1CCCC1)c1ccc(-c2cccc(CNCc3ccccc3)c2)s1 | -2.31 | -2.12 | -2.89
7 | Cc1cnc(CN(Cc2ccc(-c3ccc(CNCCc4ccc(S(C)(=O)=O)cc4)cn3)cc2)C(=O)c2ccc([N+](=O)[O-])c(C)c2)cn1 | 1.89 | 3.15 | 1.98
8 | CN1CCOc2ccc(Nc3nnc(-c4cccc(-c5cccnc5)c4)o3)cc2C1 | 3.12 | 2.67 | 1.35
9 | CCCCc1cc(NCc2ccncc2)nc(Nc2cccc(OC)c2)n1 | 21.4 | 10.9 | 3.45
10 | O=C(NCCCCN1CCC(O)(c2ccc(Cl)cc2)CC1)c1ccc(Br)cc1 | 4.03 | 2.65 | 4.04
11 | CCOC(=O)c1cccc(NC(=O)Nc2cccc(-c3ncc(OCCCN)c4c3nc(-c3nonc3N)n4CC)c2)c1 | 2.41 | 3.25 | 3.37
12 | C=C1C(C(=O)OCC)=CN(CC)c2cc(O[C@@H]3CCN(C(=O)OC(C)(C)C)C3)ccc21 | 6.89 | 5.44 | 6.99
13 | CO/C(=C\C=C\c1cc2cc(Cl)c(Cl)cc2[nH]1)C(=O)NC1CCN(CCOc2ccccc2)CC1 | 8.51 | 7.84 | 0.9
14 | CCN1CCC(N(Cc2ccc(-c3ccc(C(F)(F)F)cc3)cc2)C(=O)Cn2c(CCc3cccc(F)c3F)cc(=O)c3ccccc32)CC1 | -0.63 | -0.01 | -2.06
15 | COc1ccc(NC(=O)Nc2ccc(C)c(-c3ccc(C(=O)Nc4ccncc4)cc3)c2)cc1 | 1.53 | 1.45 | 0.71
16 | COc1cc(CNCCCNc2nc3ncccc3[nH]2)c2[nH]cc(Br)c2c1 | 23.9 | 43.1 | 21.6
17 | Fc1ccccc1-c1cc(Nc2ccncc2)nc(-c2cccnc2)n1 | 0.54 | 1.28 | -6.71
18 | NC1=NC(c2ccccc2)(c2ccccc2)C(=O)N1CCCCc1ccccn1 | -0.54 | -0.95 | -2.5
19 | Cc1cccc(Cl)c1S(=O)(=O)N1CCCCC(c2ccc(C(F)(F)F)cc2)=N1 | 4.54 | 4.52 | 3.77
20 | O=C(Cc1ccccc1)NC(Nc1ccc([N+](=O)[O-])cc1)C(Cl)(Cl)Cl (configuration not stated) | -0.19 | 1.43 | 0.18
21 | CCC(c1ccccc1)c1nn2c(-c3cccs3)nnc2s1 (configuration not stated) | 2.96 | 3.46 | 0.64
22 | CC1(C)NC(N)=NC(=N)N1OCc1cc(Cl)c(Cl)cc1CON1C(=N)N=C(N)NC1(C)C | 3.89 | 2.37 | 0.54
23 | Nc1nc(N)c2c(ccc3c2ccn3CCCC2CCCNC2)n1 (configuration not stated) | 0.22 | -0.13 | 1.44
24 | CN1CCCN(Cc2ccc(-c3ccc(NC(=O)c4ccc(Cl)cc4)cc3)cc2)CC1 | 63.1 | 50 | 50.7
25 | COc1ccc2nc(C)cc(N/N=C/c3ccc([N+](=O)[O-])o3)c2c1 | 3.7 | 6.04 | 0.72

Row | Compound | inhibition [1] [%] | inhibition [2] [%] | inhibition [3] [%]
26 | COc1ccccc1CCNC(=O)c1cnc(N2CCN(c3ccncc3)CC2)c(Cl)c1 | 74.5 | 83.8 | 82.9
27 | Cc1noc(C)c1-c1cccc(CNCc2ccc(-c3ccc(-c4nc5cc(F)ccc5[nH]4)s3)cc2)c1 | 11.2 | 10.3 | 10.2
28 | CC(C)(C)CCN1CCC(NC(=O)c2ccc(-c3cccc(C(F)(F)F)c3)s2)CC1 | 1.71 | 5.61 | 3.83
29 | CCCC(=O)NC(c1cccs1)c1cc(Cl)c2cccnc2c1O (configuration not stated) | 0.53 | 1.83 | -0.61
30 | CC(C)(CNC(=O)C1CCN(Cc2ccoc2)CC1)c1nc(-c2ccc(Cl)c(O)c2)c(-c2ccncc2)[nH]1 | -1.41 | 0.07 | -2.68
31 | Cc1cc(-c2nc3ccc(N4CCN(C)CC4)cc3[nH]2)nn1Cc1cc(Cl)ccc1OCC(C)C | 1 | 1.76 | 0.44
32 | CCN(CC)CCN(Cc1ccc(-c2ccc(C(F)(F)F)cc2)cc1)C(=O)Cn1c(CCc2cc(F)c(F)cc2F)nc(=O)c2ccccc21 | 13.6 | 12.3 | 12.8
33 | Cc1cc(NC(=O)c2ccco2)ccc1OC1CCN(Cc2ccc(F)cc2)CC1 | 4.89 | 3.02 | 1.98
34 | O=C(C=Cc1ccc(Cl)c(Cl)c1)NCCCCCN1CCC(CCCNS(=O)(=O)c2cccc(C(F)(F)F)c2)CC1 | 0.51 | -1.72 | 2.46
35 | O=C(/C=C/c1ccsc1)N1CCC(CCN2CCC(c3c[nH]c4ccccc34)CC2)CC1 | 2.34 | 3.57 | 6.24
36 | Oc1cc(-c2nc(C3(CNCc4ccc(Cl)cc4)CCCCC3)[nH]c2-c2ccncc2)ccc1Cl | 4.11 | 5.35 | 5.4
37 | Cc1cc(NCCCCCCNc2cc(C)nc3c(C)cccc23)c2cccc(C)c2n1 | 3.76 | 7.91 | 0.85
38 | O=C(Nc1ccc(Cl)c(Cl)c1)C1CCC(=O)N1[C@@H](Cc1ccccc1)C(=O)NCCc1ccc(Cl)cc1 (some centres not stated) | 0.51 | 0.41 | 1.43
39 | CCNc1cc(C(=O)N[C@@H](Cc2ccccc2)[C@H](O)CNCc2cc(OC)cc(OC)c2)cc(N2CCCS2(=O)=O)c1 | 1.6 | 2.17 | -0.47
40 | COc1cc(Cc2cnc(N)nc2N)cc(OCCCC#N)c1OC | 0.61 | -1.21 | -1.3
41 | N=c1c2c(n(Cc3ccccc3)c3c1CCC3)CCCC2 | 26.6 | 28.1 | 7.1
42 | O=C(Nc1cccc(C(F)(F)F)c1)NC1CCN(c2ccnc3cc(Cl)ccc23)C1 (configuration not stated) | -0.97 | -2.13 | 0.93
43 | CC(C)C[C@H](Nc1ccnc(NCC2CCCCC2)n1)C(=O)NCCOc1ccccc1 | 2.57 | 3.02 | 2.47
44 | O=c1cc(NCCCNCc2[nH]c3cc(Cl)ccc3c2Cl)[nH]c2ccccc12 | 5.19 | 3.33 | 4.15
45 | Cc1cc(OCCCNC(=N)c2ccc3ccccc3c2)c(C(C)C)cc1Cl | 2.28 | 2.39 | -0.77
46 | CCN(CC)CCNc1ccnc2[nH]c3ccc([N+](=O)[O-])cc3c12 | 3.68 | 3.92 | 3.99
47 | CN1CCCN(Cc2cccc(-c3cccc(NS(=O)(=O)c4cccc5cccnc45)c3)c2)CC1 | 10.4 | 10.8 | 2.53
48 | COc1cccc(C(=O)Nc2ccc(Oc3ccc(Cl)cc3)cc2)c1 | -1.17 | -0.22 | -1.01
49 | CCCCNC(=O)c1[nH]c2c(NC(=O)COc3ccccc3)cccc2c1-c1cccc(NC(=O)C(N)CO)c1 (configuration not stated) | 10.1 | 9.02 | 7.27

Source: ChEMBL document CHEMBL3433997, “St. Jude Leishmania screening dataset” (2016)
